Sampled rows, rich in hits. Any-hit rate of the full collection: about 2.4%.
D2 ag-1: agonists of human D2 dopamine receptor | HEK293 T-REx D2 cells, calcium flux agonist mode | actives 0.53% (n = 340,000) | P14416 | activation, % at 2 µM | AID 485358;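 active = activation over 3 SD above normal in the single-dose calcium agonist read, cut at about 30% in these data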
Target sequence (P14416 whole entry, looked up): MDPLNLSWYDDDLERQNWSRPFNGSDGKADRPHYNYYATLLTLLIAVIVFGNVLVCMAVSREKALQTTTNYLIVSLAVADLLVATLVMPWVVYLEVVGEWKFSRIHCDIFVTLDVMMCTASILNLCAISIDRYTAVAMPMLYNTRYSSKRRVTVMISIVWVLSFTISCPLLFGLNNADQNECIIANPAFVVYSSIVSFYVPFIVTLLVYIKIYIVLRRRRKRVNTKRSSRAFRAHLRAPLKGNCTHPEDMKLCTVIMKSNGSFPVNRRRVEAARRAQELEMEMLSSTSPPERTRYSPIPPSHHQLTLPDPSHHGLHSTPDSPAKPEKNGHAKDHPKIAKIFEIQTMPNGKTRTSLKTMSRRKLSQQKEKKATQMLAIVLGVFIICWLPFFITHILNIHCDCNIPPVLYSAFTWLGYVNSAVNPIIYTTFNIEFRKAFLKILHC
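Tetracycline-induced HEK293 Trex cells with D2 receptor force-coupled to calcium signaling, plated overnight at 30 C and loaded with no-wash calcium dye. Calcium flux read kinetically for 180 s after compound addition; responses flag agonists.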
D2 PAM-1: D2 dopamine receptor (human) potentiation; P14416; HEK293 T-REx D2, calcium flux, EC20 dopamine potentiation; potentiation, % at 10 µM; actives 0.34% (n = 340,000); AID 485347;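 active = potentiation over 3 SD above the plate norm, cut at about 30% in these data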
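Primary screen. Calcium kinetics in induced HEK293 T-REx D2 cells: compound pre-addition 180 s, EC20 dopamine, 180 s more.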
D2 PAM-2: human D2 receptor positive allosteric modulation. P14416. DiscoveRx D2 beta-arrestin cells, luminescence, 90 min; 100% = 57 uM dopamine signal. potentiation, % (test concentration not listed). actives 0.23% (n = 360,000); in the data active = potentiation above about 50%; inconclusive = mostly about 30% to 49%
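PathHunter D2 cells, attached overnight at 37 deg C, received compound in DMSO plus dopamine at EC20 (50 nM final) for 90 min at 37 deg C. Beta-arrestin recruitment was read as luminescence after 1 h with detection reagent at ambient temperature.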
D2 antagonist: antagonizes the human D2 dopamine receptor; inhibition, % at 10 µM; HEK293 TREx D2 cells, calcium flux, dopamine EC80; actives 2% (n = 340,000); AID 485344; P14416; in the data active = inhibition above about 30%; inactive = below that, where a call was filed
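In this primary screen, negative modulation is detected by tracking calcium flux after an EC80 dopamine challenge in inducible HEK293 T-REx D2 cells preexposed to test compound for 180 s.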
D2 ag-2: agonists of human D2 dopamine receptor (beta-arrestin) | P14416 | DiscoveRx PathHunter D2 beta-arrestin, luminescence, 90 min; 100% = 57 uM dopamine signal | activation, % (concentration not given with the values) | actives 0.084% (n = 360,000) | AID 624465; in the data active = activation above about 40%; inconclusive = between about 15% and that limit
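DiscoveRx PathHunter D2 beta-arrestin cells (2,100/well) attached overnight, then compound-stimulated 90 min at 37 C in HBSS/10 mM HEPES/0.1% Tween-20 buffer; beta-galactosidase complementation read by luminescence after 1 h at ambient temperature. Dopamine 57 uM final (EC100) as control.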
Large screens that a line does not name were inactive; ! = not confirmed by another sample.

O=C(CSc1nncs1)NC1CCCCCCC1	D2 antagonist 31
CC1CCCN(Cc2ccc(OCc3ccccc3)cc2)C1 (stereo unspecified)	D2 antagonist 46
COc1ccc(S(=O)(=O)NCC(c2ccco2)S(=O)(=O)c2cccs2)cc1F (stereo unspecified)	none (no result: D2 PAM-2, D2 antagonist, D2 ag-2)
N#Cc1cc(C(=O)c2ccccc2O)cn(-c2nccs2)c1=O	D2 ag-1 138.3
CC(=O)NC1=NN(C(C)=O)C(C)(CS(=O)(=O)c2ccc3ccccc3c2)S1 (stereo unspecified)	D2 antagonist 39
Cc1onc(C(=O)N2CCN(c3ccccc3F)CC2)c1-c1ccccc1Cl	D2 PAM-1 34
CN(C)c1ccc(NC(=O)Cn2cc(S(=O)(=O)Cc3ccccc3Cl)c3ccccc32)cc1	none (no result: D2 PAM-2, D2 antagonist, D2 ag-2)
CCOC(=O)C1CCN(CC(O)COc2ccc(C(C)(C)C)cc2)CC1 (stereo unspecified)	D2 ag-2 inconclusive
CC(C)(C)c1cc(NC(=O)COC(=O)c2ccc3c(=O)n4c(nc3c2)CCC4)n(-c2ccccc2)n1	D2 PAM-1 46.3
O=C(NCCc1ccc(Cl)cc1)c1cccn1-c1nnc(N2CCCC2)s1	none (no result: D2 PAM-2, D2 antagonist, D2 ag-2)
COc1ccc(C(=O)NCCSCc2ccc(C)cc2)cc1	none
C/C(=N/NC(=O)c1ccc(Br)o1)c1ccncc1	D2 antagonist 38
CCOC(=O)C(CC(=O)O)NCc1ccco1 (stereo unspecified)	none
CC(C)CN1CCN(Cc2ccc(C#CC(C)(C)O)cc2)CC1CCO (stereo unspecified)	D2 antagonist 33
CC1=C(c2ccc(F)cc2)S(=O)(=O)N=C1N1CCC(C(=O)NCCc2cccc(C)c2)CC1	none (no result: D2 PAM-2, D2 antagonist, D2 ag-2)
Cc1nc2sccn2c(=O)c1CCN1CCC(=C(c2ccc(F)cc2)c2ccc(F)cc2)CC1	D2 antagonist 78.3
CC(C)CCN1CCN(Cc2cccc(C(F)(F)F)c2)CC1CCO (stereo unspecified)	D2 antagonist 76
Cc1ccc(Cl)cc1NC(=O)Nc1cn(CC(C)C)c(=O)c2ccccc12	none (no result: D2 PAM-2, D2 antagonist, D2 ag-2)
CC(=O)c1ccc2c(c1)Nc1ccccc1S2	D2 PAM-2 52, D2 ag-2 inconclusive
Cc1cn2c(=O)cc(COC(=O)c3ccc(NC(=O)COc4ccc(C)c(C)c4)cc3)nc2s1	none (no result: D2 PAM-2, D2 antagonist, D2 ag-2)
CCOc1ccc(N2CC(C(=O)Nc3ccccc3F)CC2=O)cc1 (stereo unspecified)	D2 antagonist 34
Cc1noc(C)c1C(=O)OCC(=O)NC1CC1	none
Cc1cc(OCC(=O)NCCN2CCOCC2)c2c(C)c(C)c(=O)oc2c1	D2 PAM-1 33
CS(=O)(=O)c1ccc2nc(NC(=O)CN3CCN(Cc4ccccc4)CC3)sc2c1	D2 antagonist 44.5
CCOC(=O)N1CCC(NC(=O)C(NS(=O)(=O)c2cccc3nsnc23)c2ccccc2)CC1 (stereo unspecified)	none
COc1ccc(CSc2nc(C)cc(=O)[nH]2)cc1Br	none
Cc1cc(C)n(C(=O)CNc2cccc(Cl)c2C)n1	none
COc1ccc(CCNC(=O)COC(=O)c2cccs2)cc1	D2 antagonist 37
COc1ccccc1C1SCCN1S(=O)(=O)c1ccccc1 (stereo unspecified)	none (no result: D2 ag-1, D2 PAM-1, D2 antagonist)
CCc1nn(CC(=O)NCCc2ccc(Cl)cc2)c(=O)c2cc3c(OC)cccc3n12	none (no result: D2 PAM-2, D2 antagonist, D2 ag-2)
O=C(Nc1cccc(S(=O)(=O)NC2=NCCCCC2)c1)c1cc(-c2ccncc2)nc2ccccc12	D2 PAM-2 98
O=C(COC(=O)c1ccc(Sc2ccccc2)c([N+](=O)[O-])c1)NC1CCS(=O)(=O)C1 (stereo unspecified)	D2 antagonist 32.2
CSc1ccc(CN2CCC(CO)(CCOc3ccccc3)CC2)cc1	D2 antagonist 51
O=C(OCCC12CC3CC(CC(C3)C1)C2)c1ccc(NCc2cc(O)ccc2O)cc1	D2 PAM-2 64, D2 ag-2 inconclusive (no result: D2 ag-1, D2 PAM-1, D2 antagonist)
Nc1cc(C(F)(F)F)ccc1Nc1ccccc1	D2 antagonist 67
COc1cccc(CNc2ccc([N+](=O)[O-])cc2C)c1	none
O=C(NCc1ccc(F)cc1)C1CCN(C(=O)c2ccc(-n3ccc4ccccc43)s2)CC1	none (no result: D2 PAM-2, D2 antagonist, D2 ag-2)
Cc1nn(-c2ccccc2)c(C)c1/C=C/C(=O)OCC(=O)Nc1ncc(Cl)cc1Cl	none
O=C(CSc1nc(-c2ccccc2)no1)N1CCCCC1	none (no result: D2 PAM-2, D2 antagonist, D2 ag-2)
O=C(O)c1ccccc1-c1ccc(/C=c2\sc3nc4cc(Br)cnc4n3c2=O)o1	none
COc1ccc2ccccc2c1/C=N\NC(=O)c1ccc(C)s1	D2 antagonist 40
Cc1cc2ncn(/N=C/c3ccc4c(c3)OCO4)c2cc1C	D2 antagonist 89
COc1ccc(NC(=O)Cn2c(SCc3cccc(Cl)c3)nc3ccncc32)c(OC)c1OC	none (no result: D2 ag-1, D2 PAM-2, D2 antagonist, D2 ag-2)
Cc1cc(C)c(OCCCCN2CCC(C)CC2)c(Br)c1	none
CCOC(=O)C1C(C(=O)OCC)C1(c1ccccc1)c1ccccc1 (stereo unspecified)	none
O=C1C=C(c2cccc3c2Oc2ccccc2S3)C[C@@H](c2ccc(Cl)cc2)C1	none
CCOC(=O)c1sc(C)c2c(=O)n(Cc3ccc(Cl)cc3)c(C)nc12	D2 antagonist 37.7
COc1ccc([N+](=O)[O-])cc1NC(=O)c1csc(C)c1	none
O=C(N/N=C/C=C\c1ccccc1[N+](=O)[O-])c1ccccn1	D2 antagonist 81
CCN(CC(N)=O)S(=O)(=O)c1ccc(F)cc1	none
CCOC(=O)CN(C(=O)CSc1nnc2c(n1)[nH]c1c(C)cc(C)cc12)c1ccccc1	D2 antagonist 60.8 (no result: D2 PAM-2, D2 ag-2)
CCCOc1ccc(CNC(=O)Cn2ncn3c(cc4sc(CC)cc43)c2=O)cc1	none (no result: D2 PAM-2, D2 antagonist, D2 ag-2)
CCCOc1ccc(-c2cccc(NS(=O)(=O)c3ccc(CC)cc3)c2)nn1	none (no result: D2 PAM-2, D2 antagonist, D2 ag-2)
Cc1ccc(NC(=O)CN2C(=O)c3cccnc3Sc3ccccc32)cc1C	none (no result: D2 PAM-2, D2 antagonist, D2 ag-2)
O=C(CN1CCN(c2ccccn2)CC1)Nc1ccc(Oc2ccccc2)cc1	D2 ag-2 49.9 (no result: D2 ag-1, D2 PAM-1, D2 antagonist)
Cc1c(C(=O)OC2CCCCC2)sc2nc[nH]c(=O)c12	D2 PAM-1 31
Cc1n[nH]c(=S)n1/N=C/c1ccc(OCc2ccc(Cl)cc2Cl)cc1	D2 antagonist 31
Cc1ccc(C)c(N2CCN(CCCNC(=O)CCn3c(=O)c4cccn4c4cccnc43)CC2)c1	none
COc1ccc(CNc2ncnc(N)n2)cc1	none
